# Source: PubChem
# This is a sample that favours compounds with a hit; in the whole collection about 1.8% have one here.
# NPR2 activator: GC-B (human) receptor activation; HEK293-GC-B cells, CNP EC30, cGMP TR-FRET; 0% at EC30 CNP, 100% saturating CNP; activation, % at 10 µM; hit rate 0.11% among 370,000; AID 1920062;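 active = activation at 10 µM reaching about 35% in either raw or pattern-adjusted values, limit read from the data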
# GC-A act: GC-A (human) enzyme activation; HEK293 GC-A cells, cGMP TR-FRET, EC30 ANP; 0% at EC30 ANP, 100% saturating ANP; activation, % at 10 µM; P16066; AID 1671463; hit rate 0.14% among 370,000; in the data active = activation above about 40%
# Myeloid diff 2: promotes myeloid progenitor differentiation. hit rate 1% among 360,000. calls only at 10 µM. ER-HoxA9 myeloid progenitors, lysozyme-GFP differentiation, flow cytometry. AID 624256;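 active = normalized GFP-positive differentiation at or above the plate's own cutoff, the solvent-only control mean plus 3 SD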;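 note: cells exposed to compound for four days before flow analysis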
# Exocytosis inh: lytic granule exocytosis inhibition. TALL-104 LAMP-1 surface exposure, flow cytometry; cells stimulated with thapsigargin and PMA. inhibition, % at 10 µM. hit rate 0.66% among 360,000. AID 651702;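 active = inhibition above about 55%, limit read from the data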
# Active calls of the source: *; i = inactive; ? = inconclusive; . = no result shown; + = active, no number.
SMILES,NPR2 activator,GC-A act,Myeloid diff 2,Exocytosis inh
CCC(=O)N1CCc2cc(Br)c(S(=O)(=O)N3CCC(C(=O)NC(C)(C)C)CC3)cc21,-3,-1,.,.
O=C(CSc1ccsc1[N+](=O)[O-])N1CCN(c2ccc(Cl)cc2)CC1,-3,-5,+,-5
Cc1ccc2sc(NC(=O)C3CC3)nc2c1C,0,55*,i,3
COc1ccccc1-n1c(SCC(=O)Nc2ccc3c(c2)OCO3)nc2c(c1=O)SCC2,21,14,i,-2
O=C(COCc1ccccc1)N1CC[C@H]2[C@H](CCCN2Cc2ccccc2)C1,0,3,.,.
COc1ccc(-n2c(O)c(C=Nc3ccccc3)c3ccccc3c2=O)cc1,0,-2,.,0
CCCCCC(=O)NNC(=O)c1ccc(F)cc1,3,2,i,10
O=[N+]([O-])c1ccc2nc(CNc3nc(N4CCOCC4)nc4c3ncn4-c3ccsc3)[nH]c2c1,-1,1,.,.
CC(=O)N(Cc1ccc(F)cc1)C1=C(NCc2ccccc2)C(=O)c2ccccc2C1=O,.,.,+,15
Cc1ccc(NC(=S)NC2CCN(Cc3ccccc3)CC2)cc1C,0,5,+,51
O=C(Nc1nccs1)c1cn(-c2ccccc2)nc1-c1ccncc1,6,0,+,-5
CCOC(=O)c1c(CSC(=N)N)n(-c2ccccc2)c2cc(Br)c(OC(C)=O)cc12,-22,-29,i,81*
O=C(NCc1cccc(F)c1)c1cccc2c1C(=O)c1ccc(N3CCC(Cc4ccccc4)CC3)cc1S2(=O)=O,.,.,+,-4
Nc1ccc2c(c1)Nc1ccccc1CC2,-1,-1,+,6
Cc1cccc(NS(=O)(=O)c2cccc(C(=O)NCC(C)(C)N3CCOCC3)c2)c1,5,-2,+,-2
Cc1cc(Cl)ccc1OCC(=O)N/N=C/c1ccc[nH]1,-6,2,.,.
O=C(CCN1CCOCC1)c1ccc(Cl)cc1,-4,58*,i,35
Cc1ccc(S(=O)(=O)N(C)[C@H]2C[C@H]3c4cc(-c5ccccc5C)ccc4CCN3C[C@H]2[C@H](C)O)cc1,3,2,.,.
O=C(N/N=C/c1cn(-c2ccccc2)nc1-c1cc2ccccc2o1)c1ccncc1,-9,-26,+,11
CCCCn1nc2cc(C(=O)NCC34CC5CC(CC(C5)C3)C4)ccc2c1OCC,1,3,+,-3
Cc1ccc(C(=O)N/C(=C\c2ccc(-c3ccc(Cl)cc3)o2)C(=O)NCCCN(C)C)cc1,-2,-3,+,36
N=c1c2c(-c3ccccc3)c(-c3ccccc3)n(Cc3ccccc3)c2ncn1CCCn1ccnc1,-25,-35,+,50
CC(=O)c1cc(-c2cnn(Cc3ccccc3)c2)c(=O)n2c1CCC2,-7,4,.,.
CC(C)(C)c1nn(-c2ccccc2)c2nc(Cl)c(C=O)cc12,.,.,i,2
Fc1ccc(-c2n[nH]c(=S)n2N=Cc2ccc(-c3ccccc3)cc2)cc1,-8,-4,.,.
SMILES,NPR2 activator,GC-A act,Myeloid diff 2,Exocytosis inh
COc1ccc(Br)c(C(=O)Nc2cccc(S(=O)(=O)N3CCOCC3)c2)c1,6,0,i,1
Nc1ccc2cc3ccccc3cc2c1,-4,-4,+,3
O=C(c1ccc2c(c1)OCO2)N1CCC2(CC1)Oc1ccc(F)cc1C(=O)C21CC(c2ccc(Cl)cc2)=NO1 (centres undefined),1,1,i,-5
COC(=O)C1=C(C)N(C)C(=NCc2ccc(C(F)(F)F)cc2)NC1c1ccc(C(F)(F)F)cc1 (centres undefined),-11,-4,.,.
Cc1csc(NC(=O)Cc2ccccc2Cl)n1,0,-3,i,3
COc1ccc(Cl)cc1N(CC(=O)NCCSc1ccccn1)S(=O)(=O)c1ccccc1,-8,-14,i,69*
Cc1ccc2ccc[n+](Cc3ccccc3)c2c1,1,0,i,-4
O=S(=O)(c1ccccc1)c1nnn2c1nc(NC1CCN(Cc3ccccc3)CC1)c1ccccc12,3,3,+,27
N#Cc1c(N)[nH]c(=S)c(C#N)c1-c1ccccc1,3,18,i,2
O=S1(=O)c2c(NCc3ccco3)cccc2Oc2ccccc2CN1Cc1cn(Cc2ccc(C(F)(F)F)cc2)nn1,5,3,.,.
CC1=NOC(=O)/C1=C\c1ccc(-c2cc(Cl)ccc2Cl)o1,0,9,i,74*
CCOC(=O)c1c(-c2ccccc2)csc1NC(=O)/C(C#N)=C/c1ccc(OC)c(OC)c1,4,0,+,-3
Nc1cccn2c(-c3ccc(Cl)c(Cl)c3)cnc12,-7,5,+,23
COc1ccc2cc(C#N)c(SCC(=O)NNC(=O)Cc3ccccc3)nc2c1,-13,-9,i,3
Cc1ccc(CSc2nnc(-c3cccnc3)n2N)cc1,4,-2,i,1
N#Cc1cc(Sc2ccccn2)c([N+](=O)[O-])cc1C#N,-2,11,+,6
CCOCCn1ccc2c(OCC(=O)Nc3cc(OC)ccc3OC)cccc2c1=O,13,16,?,-1
Cc1c(NC(=O)C(Sc2ccccc2)c2ccccc2)cccc1[N+](=O)[O-] (centres undefined),-3,-8,i,59*
Fc1ccc2cc(C3=CCCCC3)ncc2c1,-4,-1,.,.
CCOc1ccc(Nc2nc3c(C)cccc3cc2C#N)cc1,-4,-4,+,-4
C=CCN1C(=O)[C@@H]2Cc3c([nH]c4ccccc34)C(c3cc(OC)c(OC)c(OC)c3)N2C1=S (some centres undefined),3,2,+,1
COCCn1c(=NC(=O)c2ccc(S(=O)(=O)N3CCCc4ccccc43)cc2)sc2cc(S(C)(=O)=O)ccc21,-1,9,+,-7
CC(C)(C)C(=O)N1CCN(c2nc3ccc(Br)cc3s2)CC1,2,19,+,10
COC(=O)c1ccc(NCc2cc(O)ccc2O)cc1O,-6,3,i,44
CC1(C(=O)Nc2ccc3c(c2)OCO3)Cc2c(-c3cccc(C(N)=O)c3)ccnc2O1 (centres undefined),-2,-6,?,11
SMILES,NPR2 activator,GC-A act,Myeloid diff 2,Exocytosis inh
COC(=O)CSc1nnc(C)n1-c1ccc(C)cc1,5,-1,+,6
Nc1c(C(=O)NCc2ccccc2)c2nc3ccccc3nc2n1CCCN1CCOCC1,-6,4,i,42
CC(C)(CN1CCCN(CC(C)(C)C(=O)O)C1=O)C(=O)O,-2,3,i,22
Cc1ccc(S(=O)c2ccc([N+](=O)[O-])c3nonc23)cc1 (centres undefined),1,10,i,101*
COc1ccccc1NC(=O)CSc1nnnn1-c1ccccc1OC,2,-2,i,-1
CC(C)C[C@H]1CNC(=S)N1C[C@H]1CCCN1C[C@H](Cc1ccccc1)N1C[C@H](Cc2ccc(O)cc2)N(CC2CCCCCC2)C1=S,7,0,+,22
O=C(O)[C@@H]1CCCN1C(=O)c1ccccc1N1C(=O)[C@@H]2Cc3c([nH]c4ccccc34)C(c3cccc(Cl)c3)N2C1=O (some centres undefined),30,25,i,-4
